PubChem BioAssay (NCI)
“And” between values parts separate entries of the source, which are not always exact repeats. Equal values may be shown once. About 79,000 compounds went through this panel and 15% of them were active in at least one assay; those are over-represented in the sample as a whole. The source made the active and inactive calls. No stated cut-off is given here; in the data, active means growth inhibition above about 70%; inactive means the rest.

assay: NCI Yeast Anticancer Drug Screen. Data for the mec2-1 strain (AID 157); conditions: S. cerevisiae mec2-1 strain, at 50.0 µM, active compounds read high
In short: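 Readout is yeast growth inhibition, normalised to vehicle-treated controls, in the mec2-1 strain exposed to compound.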

SMILES | growth inhibition
CC1=NN(c2ccccc2)C(=O)C1N=Nc1cc(Cl)cc(S(=O)(=O)O)c1O (stereo unspecified) | 21.6% (inactive)
O=C(O)CC(NC(=O)CP(=O)(O)O)C(=O)O.[NH-]C1CCCCC1[NH-].[Pt+2] (stereo unspecified) | -27.1% (inactive)
COc1ccc(-c2nc3c(C(=O)NCCN(C)C)cccc3c3ccccc23)cc1 | 56% (inactive)
C[C@]12CCC(=O)C=C1CC[C@@H]1[C@@H]2[C@@H](O)C[C@@]2(C)[C@H]1CC[C@]2(O)C(=O)COC(=O)CCC1CCCC1 | 84.1% (active)
O=C1C=CC(=O)N1c1cccc([N+](=O)[O-])c1 | 99.7% (active)
CC(=O)O/C=C1\c2ccccc2CCC1c1ccc2ccccc2c1 (stereo unspecified) | -23.9% (inactive)
COC1OC2COC(c3ccccc3)OC2C(O)C1O (stereo unspecified) | -11.6% (inactive) and -15.6% (inactive) and -3.65% (inactive)
CCOc1ccccc1NC1=C(Cl)C(=O)c2ccccc2C1=O | 97.9% (active)
CCc1cccc(C)c1N1C(=O)C(=O)C(c2nc3ccccc3o2)/C(=N\NS(=O)(=O)c2ccc(C)cc2)C1=O (stereo unspecified) | 14.2% (inactive)
O=C(CC(=O)c1ccccc1)CC(=O)c1cccc(Cl)c1 | 65% (inactive)
CC(O)c1c2ccccc2cc2ccccc12 (stereo unspecified) | 39.3% (inactive)
CCCCCCCCCCCCCCCCC#N | -7.4% (inactive)
CSc1ccccc1C(=O)O | -1.9% (inactive) and -7.55% (inactive) and 25.9% (inactive)
O=C1/C(=C/c2cccc(Br)c2)CCc2ccccc21 | 18.4% (inactive)
CC1(C)c2ccccc2Cc2cc3ccccc3nc21 | 93% (active)
Cc1ccc(S(=O)(=O)OCC(O)C(O)COS(=O)(=O)c2ccc(C)cc2)cc1 (stereo unspecified) | -10.2% (inactive) and -4.45% (inactive) and -13.8% (inactive)
CN(C)Cc1ccc2[nH]c3c(c2c1)CCCC3 | 36.6% (inactive)
C=C1C(=O)O[C@@H]2C[C@@]3(C)CCC[C@H](C)C3=C[C@H]12 | 67.2% (inactive)
O=C1C=CC(=O)c2c1cc1ccccc1c2O | -10.8% (inactive)
Cc1c(CNc2ccc(Cl)c(Cl)c2Cl)cnc2nc(N)nc(N)c12 | 44.5% (inactive)
O=C(O)C1(Cc2ccc3c(c2)CCC3)Cc2cc3c(cc2C1)CCC3 | 86.1% (active)
O=C(c1ccc(O)c(Br)c1)c1cc(Br)ccc1O | 96.9% (active)
Oc1cc(F)cc2cccnc12 | 94.3% (active)
OCC(O)C(O)C(O)C(O)CNCC(O)C(O)C(O)C(O)CO (stereo unspecified) | 15% (inactive) and 17.2% (inactive) and 10.3% (inactive)
C/C(=N\OC(=O)c1ccccc1)[N+](=O)[O-] | 77.8% (active)
O=C(c1ccccc1)C(Br)CCCC(Br)C(=O)c1ccccc1 (stereo unspecified) | 96.3% (active)
